In all, about 410,000 compounds went through this assay and about 18,000 (4.4%) were called active. Roughly 7% stayed inconclusive and do not appear here. No stated cut-off is given here; in the data, active means activity change below about -60%; inconclusive means no clear call, values can overlap the other calls; inactive means above about -39%. Shown is part of a subset that was picked to be rich in actives.
On the % scale 0 is the no-effect control and ±100 the full control effect.

The assay in a line: qHTS Assay for inhibitors of the human cytomegalovirus (HCMV). The conditions noted are these: HFF cells, HCMV-luciferase reporter, 72 h; at 57.5 µM; hits give low values. Put shortly:
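Screen run at 2 compound doses on HFFs infected with reporter HCMV, MOI 1 PFU/cell. Luciferase activity from cell lysates at 72 h post infection gave inhibition relative to buffer-only and Salinomycin wells.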
Background: Quantitative high-throughput screening tests each substance at several concentrations.
Take `CC(C)Nc1nc(NCCOc2ccccc2Cl)c2sccc2n1`: the activity change, negative = inhibition was -35.9% (inactive).

As for `Cc1cccc(NC(=O)Cn2c(=O)n(CCC(C)C)c(=O)c3cccnc32)c1`, the activity change, negative = inhibition is 28.9% (inactive).

`CCCN(CC(=O)Nc1ccccc1C)C(=O)c1ccc(OCC(=O)N2CCOCC2)c(OCC)c1`: the activity change, negative = inhibition was 0.271% (inactive).

Consider `CCOC(=O)c1c(S(=O)(=O)N2CCC(C(=O)NCc3ccccc3OC)CC2)c(C)n(C)c1C`, for which the activity change, negative = inhibition is 9.09% (inactive).

Consider `Cc1ccc(S(=O)(=O)N(C)C)cc1NC(=O)COC(=O)C1COc2ccccc2O1` (stereo unspecified), for which the activity change, negative = inhibition was 19% (inactive).

Consider `CCOCCc1nn2c(=O)cc(COC(=O)CNC(=O)c3ccc(C(C)(C)C)cc3)nc2s1`, for which the activity change, negative = inhibition is -3.83% (inactive).

Turning to `NS(=O)(=O)c1ccc(CNC(=O)c2cnccn2)cc1`, the activity change, negative = inhibition was 8.17% (inactive).

In the case of `COc1ccc(C)cc1NC(=O)c1[nH]c(C)c(C(C)=O)c1C`, the activity change, negative = inhibition is 106% (inactive).

Regarding `COc1ccc(N2CCC(CNC(=S)Nc3c(C)cccc3C)C2)cc1` (stereo unspecified), the activity change, negative = inhibition is 0% (inactive).

On to `COc1ccccc1C(=O)OCC(=O)NCCNC(=O)COC(=O)c1ccccc1OC`, for which the activity change, negative = inhibition was -25.9% (inactive).

Consider `CCc1ccc(NC(=O)CCNS(=O)(=O)c2cccs2)cc1`, for which the activity change, negative = inhibition was 24.2% (inactive).

With `COc1cccc(CNC(=O)CCc2nc(-c3ccc(C)cc3)no2)c1`, the activity change, negative = inhibition was 9.74% (inactive).

Regarding `NS(=O)(=O)c1ccc(CCNC(=O)CN2C(=O)c3ccccc3S2(=O)=O)cc1`, the activity change, negative = inhibition was -13% (inactive).

For `CCCN(CCC)S(=O)(=O)c1ccc(C(=O)Nc2sc3c(c2C(=O)OC)CCN(CC)C3)cc1`, the activity change, negative = inhibition was -35.8% (inactive).

On to `CCn1c(CNC(=O)C23CC4CC(CC(C4)C2)C3)nnc1SCC(=O)Nc1ccc(OC)cc1`, for which the activity change, negative = inhibition is 10% (inactive).

On to `COc1ccccc1C(=O)COC(=O)CNS(=O)(=O)c1ccc(NC(C)=O)cc1`, for which the activity change, negative = inhibition is 5.34% (inactive).

In the case of `COc1ccc(CN2CCOC2=O)cc1OC`, the activity change, negative = inhibition is -13.1% (inactive).

As to `O=C(O)c1cc(S(=O)(=O)N(Cc2ccccc2)c2ccccc2)ccc1Cl`, the activity change, negative = inhibition was -27.4% (inactive).

Regarding `Cn1c(CCc2ccccc2)nnc1SCC(N)=O`, the activity change, negative = inhibition was 8.58% (inactive).

For the compound `COC(=O)C1C(=O)NCC1c1ccc(OC)cc1` (stereo unspecified), the activity change, negative = inhibition is 19.2% (inactive).

Turning to `Cc1ccc(OCC(O)CN2CCN(CC(O)COc3ccc(C)cc3Cl)CC2)c(Cl)c1` (stereo unspecified), the activity change, negative = inhibition is -4.14% (inactive).

In the case of `CC1=CC(C)(C)NC(=S)N1NC(=O)c1ccccc1Cl`, the activity change, negative = inhibition was 38.2% (inactive).

For `COc1cc(NS(=O)(=O)c2ccc3ccccc3c2)c2ncccc2c1`, the activity change, negative = inhibition was -79.8% (active).

For the compound `CC[C@@H](C)[C@H](NC(=O)CCc1c(C)c2cc3c4c(oc3c(C)c2oc1=O)CCCC4)C(=O)O`, the activity change, negative = inhibition is -33.8% (inactive).

Turning to `O=C(CN1C(=O)COc2ccc(S(=O)(=O)N3CCCCCC3)cc21)N1CCN(c2cccc(C(F)(F)F)c2)CC1`, the activity change, negative = inhibition is -23.3% (inactive).

Regarding `Cc1ccccc1Cn1nc(C)c(NC(=O)C(F)(F)F)c1C`, the activity change, negative = inhibition was -69.7% (active).

Turning to `COc1ccc(CNC(=O)c2cc3c(s2)-c2ccccc2OC3)cc1`, the activity change, negative = inhibition was -13.2% (inactive).

`CCOc1ccc(CNC(=O)c2cc(-c3ccc(Cl)s3)nc3ccccc23)cc1`: the activity change, negative = inhibition was 1.58% (inactive).

In the case of `COc1ccc(-c2cc(-c3ccc(F)cc3)nc3c2COc2ccccc2-3)cc1`, the activity change, negative = inhibition is -6.64% (inactive).

As to `CCc1cc(-c2nnn(CCC3COCCO3)c2CC)ccc1-c1cn(Cc2ccc3ccccc3c2)nn1` (stereo unspecified), the activity change, negative = inhibition is -80.6% (active).

As for `CCCN(CCC)C(=O)Cn1c(=O)n(-c2ccc(Cl)cc2)c(=O)c2c3c(sc21)CCCCC3`, the activity change, negative = inhibition was 7.98% (inactive).

In the case of `Cc1cccc(N2CCN(C(=O)c3ccc4c(c3)CCN4S(=O)(=O)c3ccccc3)CC2)c1C`, the activity change, negative = inhibition was -25.8% (inactive).

On to `Cc1cc(NC(=O)Cn2nc(C(F)(F)F)c3c2CCCC3)no1`, for which the activity change, negative = inhibition was 31% (inactive).

For the compound `O=C(N/N=C/c1ccc(O)c(O)c1)C1c2ccccc2Oc2ccccc21`, the activity change, negative = inhibition was 23.9% (inactive).

Consider `Cc1cc(C)c(-c2csc(NC(=O)CCCc3nc4ccccc4c(=O)[nH]3)n2)c(C)c1`, for which the activity change, negative = inhibition is -72.6% (active).

`CCN1CCc2nc(NC(=O)c3cc(F)c(F)cc3Cl)sc2C1`: the activity change, negative = inhibition is -0.35% (inactive).

As for `Nc1nc(SCC(=O)Nc2ccc(Cl)c([N+](=O)[O-])c2)n[nH]1`, the activity change, negative = inhibition was -9.65% (inactive).

Take `COc1cc(OC)cc(C(=O)N[C@H](C(=O)OCC(=O)NC(C)c2ccccc2)C(C)C)c1` (stereo partly specified): the activity change, negative = inhibition is -6.95% (inactive).

Consider `COCCCNC(=S)NNC(=O)C(O)(c1ccccc1)c1ccccc1`, for which the activity change, negative = inhibition was -17.8% (inactive).

Regarding `Cc1ccc(NC(=O)c2cc3cc(C)ccc3n2C)cc1`, the activity change, negative = inhibition is 22.1% (inactive).

Consider `Cc1ccc(OCC(=O)Nc2ccc(C(=O)O)cc2NC(=O)COc2ccc(C)c(C)c2)cc1C`, for which the activity change, negative = inhibition is -98.3% (active).

`CC(=O)NC(Cc1ccc(F)c(F)c1)C(=O)NC1CCN(c2nnnn2-c2ccccc2)CC1` (stereo unspecified): the activity change, negative = inhibition was -16% (inactive).

With `O=C(c1cccc(Br)c1)N1CCN(Cc2cc(=O)n3nc(-c4ccccc4)sc3n2)CC1`, the activity change, negative = inhibition was -19.8% (inactive).

With `CC(=O)c1ccc(NC(=O)c2nc(-c3ccc(C)cc3)n3c2CCCCC3)cc1`, the activity change, negative = inhibition is -8.98% (inactive).

Turning to `CCC1OC(c2ccc([N+](=O)[O-])cc2)=Nc2ccccc21` (stereo unspecified), the activity change, negative = inhibition was 13.9% (inactive).

Consider `O=C(Oc1cccc(C(=S)N2CCOCC2)c1)c1cccc(Cl)c1`, for which the activity change, negative = inhibition was -4.94% (inactive).

On to `O=C(CSc1n[nH]c(-c2ccccc2)n1)N1CCCCC1`, for which the activity change, negative = inhibition was 61.5% (inactive).

On to `Cc1cccc(N2CCN(C(=O)c3cccc(S(=O)(=O)N4CCc5ccccc5C4)c3)CC2C)c1` (stereo unspecified), for which the activity change, negative = inhibition was -62.2% (active).

Take `O=C(OCCOc1ccccc1Cl)c1cc(S(=O)(=O)N2CCCCC2)ccc1N1CCOCC1`: the activity change, negative = inhibition is -69.8% (active).

With `CCOc1ccc(S(=O)(=O)NCCC(=O)NNC(=O)c2ccc(F)cc2)cc1`, the activity change, negative = inhibition was 70.6% (inactive).

Consider `CCOC(=O)c1[nH]c(C)c(CCC(=O)NCc2ccccc2C)c1C`, for which the activity change, negative = inhibition was -16.4% (inactive).

`O=C(NCC(c1cccs1)N1CCOCC1)c1cc(Cl)ccc1[N+](=O)[O-]` (stereo unspecified): the activity change, negative = inhibition is -16.2% (inactive).

On to `O=C(NN=Cc1ccco1)C(=O)Nc1ccc(Cl)c([N+](=O)[O-])c1`, for which the activity change, negative = inhibition was 63.3% (inactive).

Take `O=C(CSc1ncnc2scc(-c3ccccc3)c12)NCc1ccc2c(c1)OCO2`: the activity change, negative = inhibition was -73.8% (active).

For `COc1ccc(NC(=O)Nc2ccc3nsnc3c2)cc1`, the activity change, negative = inhibition was -62.9% (active).

Regarding `COc1ccccc1Nc1nc(N)nc(CSC(=S)N2CCOCC2)n1`, the activity change, negative = inhibition is 37.2% (inactive).

(Values after PubChem BioAssay AID1259415 (National Center for Advancing Translational Sciences (NCATS), 2018).)
